{"source": "the supplement of paper PMC4022240", "assay_in_all_cases": "peptide microarray binding signal (635 nm), min-max normalized on array (fraction of array maximum); higher = stronger binding", "key": {"[1]": {"biological_target": "T1, HaloTag-ATRX ADD domain (163-292)", "T1 chain": "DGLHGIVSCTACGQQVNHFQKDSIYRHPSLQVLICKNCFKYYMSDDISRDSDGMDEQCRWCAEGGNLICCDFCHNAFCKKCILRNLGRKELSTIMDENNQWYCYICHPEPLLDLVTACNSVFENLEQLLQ", "procedure": "(§1)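 Histone 13-mer peptides were synthesized as cellulose conjugates with a C-terminal 20-atom PEG linker and printed in triplicate on nitrocellulose. The sequence given is the unmodified backbone; PTMs (Kme1/2/3, Kac, Sph/Tph, Rme/Rme2a/Rme2s, Rcit) are listed in the label and the 'peptide modifications' condition. Slides were probed at 4 °C for 1 h with biotin-labelled (HQ)5-HaloTag reader fusions (ATRX-ADD, ING2-PHD) then streptavidin-Alexa647, or with rabbit histone antibodies then anti-rabbit Alexa647. The mean 635 nm signal of the triplicate spots was scaled 0-1 between the lowest and highest values on each array.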"}, "[2]": {"biological_target": "HaloTag-ING2 PHD (mouse Ing2 200-280)", "procedure": "as §1"}, "[3]": {"biological_target": "anti-H3K4me3 antibody ab8580", "procedure": "as §1"}, "[4]": {"biological_target": "anti-H3K9me3 antibody ab8898", "procedure": "as §1"}, "[5]": {"conditions": "peptide region: H2B 17-29, peptide modifications: H2BK20ac H2BK23ac H2BK27ac, binder concentration: 1:2,000 dilution"}, "[6]": {"conditions": "peptide region: H2B 17-29, peptide modifications: H2BK20ac H2BK23ac H2BK27ac, binder concentration: 1:10,000 dilution"}, "[7]": {"conditions": "peptide region: H2B 17-29, peptide modifications: H2BK20ac H2BK23ac H2BK24ac H2BK27ac, binder concentration: 1:2,000 dilution"}, "[8]": {"conditions": "peptide region: H2B 17-29, peptide modifications: H2BK20ac H2BK23ac H2BK24ac H2BK27ac, binder concentration: 1:10,000 dilution"}, "[9]": {"conditions": "peptide region: H2B 7-19, peptide modifications: H2BK15ac, binder concentration: 1:2,000 dilution"}, "[10]": {"conditions": "peptide region: H2B 7-19, peptide modifications: H2BK15ac, binder concentration: 1:10,000 dilution"}, "[11]": {"conditions": "peptide region: H2B 7-19, peptide modifications: H2BS14ph H2BK15ac H2BK16ac, binder concentration: 1:2,000 dilution"}, "[12]": {"conditions": "peptide region: H2B 7-19, peptide modifications: H2BS14ph H2BK15ac H2BK16ac, binder concentration: 1:10,000 dilution"}, "[13]": {"conditions": "peptide region: H2B 17-29, peptide modifications: H2BK20ac H2BK23ac H2BK27ac H2BK28ac, binder concentration: 1:2,000 dilution"}, "[14]": {"conditions": "peptide region: H2B 17-29, peptide modifications: H2BK20ac H2BK23ac H2BK27ac H2BK28ac, binder concentration: 1:10,000 dilution"}}, "note": "± gives the standard deviation.", "data": [{"binder": "AVTKAQKKDGKKR", "note": "[H2B 17-29 A V T Kac A Q Kac K D G Kac K R]", "values": [{"measurement": "peptide microarray binding signal", "setting": "[1]; peptide region: H2B 17-29, peptide modifications: H2BK20ac H2BK23ac H2BK27ac, binder concentration: 50 nM", "value": "0.00646 ± 0.00075"}, {"measurement": "peptide microarray binding signal", "setting": "[1]; peptide region: H2B 17-29, peptide modifications: H2BK20ac H2BK23ac H2BK27ac, binder concentration: 500 nM", "value": "0.00214 ± 0.00028"}, {"measurement": "peptide microarray binding signal", "setting": "[2]; peptide region: H2B 17-29, peptide modifications: H2BK20ac H2BK23ac H2BK27ac, binder concentration: 10 nM", "value": "0.00585 ± 0.00024"}, {"measurement": "peptide microarray binding signal", "setting": "[2]; peptide region: H2B 17-29, peptide modifications: H2BK20ac H2BK23ac H2BK27ac, binder concentration: 100 nM", "value": "0.000992 ± 4.7e-05"}, {"measurement": "peptide microarray binding signal", "setting": "[3]; [5]", "value": "0.000189 ± 5.4e-06"}, {"measurement": "peptide microarray binding signal", "setting": "[3]; [6]", "value": "0.0016 ± 0.00014"}, {"measurement": "peptide microarray binding signal", "setting": "[4]; [5]", "value": "0.000664 ± 5.2e-05"}, {"measurement": "peptide microarray binding signal", "setting": "[4]; [6]", "value": "0.001211 ± 1.2e-05"}]}, {"binder": "AVTKAQKKDGKKR", "note": "[H2B 17-29 A V T Kac A Q Kac Kac D G Kac K R]", "values": [{"measurement": "peptide microarray binding signal", "setting": "[1]; peptide region: H2B 17-29, peptide modifications: H2BK20ac H2BK23ac H2BK24ac H2BK27ac, binder concentration: 50 nM", "value": "0.00357 ± 0.00035"}, {"measurement": "peptide microarray binding signal", "setting": "[1]; peptide region: H2B 17-29, peptide modifications: H2BK20ac H2BK23ac H2BK24ac H2BK27ac, binder concentration: 500 nM", "value": "0.00643 ± 0.00011"}, {"measurement": "peptide microarray binding signal", "setting": "[2]; peptide region: H2B 17-29, peptide modifications: H2BK20ac H2BK23ac H2BK24ac H2BK27ac, binder concentration: 10 nM", "value": "0.00579 ± 0.00026"}, {"measurement": "peptide microarray binding signal", "setting": "[2]; peptide region: H2B 17-29, peptide modifications: H2BK20ac H2BK23ac H2BK24ac H2BK27ac, binder concentration: 100 nM", "value": "0.00702 ± 0.00069"}, {"measurement": "peptide microarray binding signal", "setting": "[3]; [7]", "value": "0.00136 ± 0.0002"}, {"measurement": "peptide microarray binding signal", "setting": "[3]; [8]", "value": "0.00131 ± 2.6e-05"}, {"measurement": "peptide microarray binding signal", "setting": "[4]; [7]", "value": "0.000982 ± 0.00011"}, {"measurement": "peptide microarray binding signal", "setting": "[4]; [8]", "value": "0.0011 ± 2.2e-05"}]}, {"binder": "APAPKKGSKKAVT", "note": "[H2B 7-19 A P A P K K G S Kac K A V T]", "values": [{"measurement": "peptide microarray binding signal", "setting": "[1]; peptide region: H2B 7-19, peptide modifications: H2BK15ac, binder concentration: 50 nM", "value": "0.00238 ± 6.4e-05"}, {"measurement": "peptide microarray binding signal", "setting": "[1]; peptide region: H2B 7-19, peptide modifications: H2BK15ac, binder concentration: 500 nM", "value": "0.00448 ± 0.00011"}, {"measurement": "peptide microarray binding signal", "setting": "[2]; peptide region: H2B 7-19, peptide modifications: H2BK15ac, binder concentration: 10 nM", "value": "0.00561 ± 0.00014"}, {"measurement": "peptide microarray binding signal", "setting": "[2]; peptide region: H2B 7-19, peptide modifications: H2BK15ac, binder concentration: 100 nM", "value": "0.0039 ± 0.00027"}, {"measurement": "peptide microarray binding signal", "setting": "[3]; [9]", "value": "0.00308 ± 0.00021"}, {"measurement": "peptide microarray binding signal", "setting": "[3]; [10]", "value": 0.000742}, {"measurement": "peptide microarray binding signal", "setting": "[4]; [9]", "value": "0.0006645 ± 5.9e-06"}, {"measurement": "peptide microarray binding signal", "setting": "[4]; [10]", "value": 0.000807}]}, {"binder": "APAPKKGSKKAVT", "note": "[H2B 7-19 A P A P K K G Sph Kac Kac A V T]", "values": [{"measurement": "peptide microarray binding signal", "setting": "[1]; peptide region: H2B 7-19, peptide modifications: H2BS14ph H2BK15ac H2BK16ac, binder concentration: 50 nM", "value": "0.00307 ± 0.00018"}, {"measurement": "peptide microarray binding signal", "setting": "[1]; peptide region: H2B 7-19, peptide modifications: H2BS14ph H2BK15ac H2BK16ac, binder concentration: 500 nM", "value": "0.00848 ± 0.00083"}, {"measurement": "peptide microarray binding signal", "setting": "[2]; peptide region: H2B 7-19, peptide modifications: H2BS14ph H2BK15ac H2BK16ac, binder concentration: 10 nM", "value": "0.00525 ± 0.00091"}, {"measurement": "peptide microarray binding signal", "setting": "[2]; peptide region: H2B 7-19, peptide modifications: H2BS14ph H2BK15ac H2BK16ac, binder concentration: 100 nM", "value": "0.00312 ± 7.5e-05"}, {"measurement": "peptide microarray binding signal", "setting": "[3]; [11]", "value": "0.00427 ± 0.00019"}, {"measurement": "peptide microarray binding signal", "setting": "[3]; [12]", "value": 0.00108}, {"measurement": "peptide microarray binding signal", "setting": "[4]; [11]", "value": "0.000876 ± 3.2e-05"}, {"measurement": "peptide microarray binding signal", "setting": "[4]; [12]", "value": "0.00104 ± 1.1e-05"}]}, {"binder": "AVTKAQKKDGKKR", "note": "[H2B 17-29 A V T Kac A Q Kac K D G Kac Kac R]", "values": [{"measurement": "peptide microarray binding signal", "setting": "[1]; peptide region: H2B 17-29, peptide modifications: H2BK20ac H2BK23ac H2BK27ac H2BK28ac, binder concentration: 50 nM", "value": "0.00414 ± 0.00019"}, {"measurement": "peptide microarray binding signal", "setting": "[1]; peptide region: H2B 17-29, peptide modifications: H2BK20ac H2BK23ac H2BK27ac H2BK28ac, binder concentration: 500 nM", "value": "0.00762 ± 0.00011"}, {"measurement": "peptide microarray binding signal", "setting": "[2]; peptide region: H2B 17-29, peptide modifications: H2BK20ac H2BK23ac H2BK27ac H2BK28ac, binder concentration: 10 nM", "value": "0.00913 ± 0.00015"}, {"measurement": "peptide microarray binding signal", "setting": "[2]; peptide region: H2B 17-29, peptide modifications: H2BK20ac H2BK23ac H2BK27ac H2BK28ac, binder concentration: 100 nM", "value": "0.0159 ± 0.00082"}, {"measurement": "peptide microarray binding signal", "setting": "[3]; [13]", "value": "0.00168 ± 6.8e-05"}, {"measurement": "peptide microarray binding signal", "setting": "[3]; [14]", "value": "0.0024 ± 4.3e-05"}, {"measurement": "peptide microarray binding signal", "setting": "[4]; [13]", "value": "0.000861 ± 5.4e-05"}, {"measurement": "peptide microarray binding signal", "setting": "[4]; [14]", "value": "0.000923 ± 9.6e-06"}]}]}
